# According to PubChem BioAssay (NCATS):
# Results filed as inconclusive are left out. Entries that show only a call come without a potency. Activity calls are given as the source filed them. Calls follow the shape of the dose curve; as a rule, active = well fitted cell-killing curve with a large enough effect; inconclusive = small, poorly fitted or top-dose-only effect; inactive = no such curve, though single readings can be large or run the other way.
# Test: qHTS of pediatric cancer cell lines to identify multiple opportunities for drug repurposing: Primary screen for MG 63 (6-TG R) cells (AID 1347105); also: nearly all actives have a fitted effect of over 50% in size
# Settings: MG 63 (6-TG R) viability, CellTiter-Glo, 48 h; series mostly up to 46 µM
# Source text: Drug repurposing or repositioning has been offered as a strategy for drug development in oncology programs. This approach has special potential for childhood cancers and other rare or orphan diseases, where the expected return on new drug development has been a disincentive to pharmaceuticals. […] In this project we exploit the poly-pharmacology of drugs to discover new indications via phenotypic screening of a panel of 19 well-characterized cell lines derived from solid tumors seen in children and adolescents. The goal is to identify approved drugs with previously unrecognized anticancer properties that has the potential to reveal new mechanisms and biological processes involved in carcinogenesis or drug resistance. We employed a titration-based paradigm (quantitative high-throughput screening or qHTS), where all compounds were tested at multiple concentrations for their effect on cell viability. Concentration-response curves (CRCs) were derived directly from the primary screen, and both potency and efficacy values were used to identify compounds with robust bioactivity profiles. We screened the NIH Chemical Genomics Center (NCGC) Pharmaceutical Collection (NPC) and Mechanism Interrogation Plate (MIPE) small molecule collections of approved and investigational compounds against these cell lines; and measured metabolically active cells after 48 hours of compound treatment as a proxy for cell viability. […] Assay Submitter: Nathalia J. Martinez, National Center for Advancing Translational Sciences, National Institutes of Health, Rockville, MD, USA; email: natalia.martinez@nih.gov Shen, M et al. Quantitative high-throughput phenotypic screening of pediatric cancer cell lines identifies multiple opportunities for drug repurposing. Oncotarget 2017 Dec 19;9(4):4758-4772. PMID 29435139.
# The cells were obtained from University of North Carolina (UNC), Pediatric Preclinical Testing Program (PPT), and Coriell Institute (CI). qHTS cell viability assay: Cells were assayed in growth media at a density of 500-1,000 cells/well. Five microliters of cells were dispensed into 1,536-well, white, solid-bottom, TC-treated plates (Greiner Bio One) using a multidrop dispenser and incubated at 37 degrees C, 5% CO2, under a humidified atmosphere for 5 hours. Twenty-three nanoliters of compounds and controls (neutral control DMSO or positive control bortezomib at final concentration of 2.3 µM) were subsequently transferred by Kalypsys pintool. For primary screens, the MIPE collection was tested at 11-point dilutions (final concentrations range from 0.78 nM to 46 µM) and the NPC collection at 8-point dilutions (final concentrations range from 0.59 nM to 46 µM). Compounds tested in follow-up screens were assayed at 11-point dilutions. Cells were incubated for 48 hours, followed by addition of 3 µL of CellTiter-Glo (Promega). After a 15 min incubation at room temperature, samples were analyzed for luminescence intensity using a ViewLux High-throughput CCD imager equipped with clear filters.
# Potency is read from the fitted curve at half-maximal effect.
row,SMILES,Potency
1,c1cc(OCCN2CCCCC2)cc(-c2n[nH]c3ccc(-c4ncn[nH]4)cc23)c1,inactive
2,CCN(CC)CCCCNc1nc2cc(Cl)c(Cl)cc2nc1-c1ccc(-c2cccs2)s1,18.7 µM (active)
3,NC(=O)c1ccc(N(C(N)=O)c2c(F)cccc2F)nc1-c1ccc(F)cc1F,inactive
4,O=C1C(CCC(O)c2ccc(F)cc2)C(c2ccc(O)cc2)N1c1ccc(F)cc1 (stereo not given),inactive
5,CCCCC(C=O)NC(=O)C(CC(C)C)NC(=O)OCc1ccccc1 (stereo not given),inactive
6,CN1C(=O)C(Cc2c[nH]c3ccccc23)NC1=S (stereo not given),inactive
7,CCc1cccc(CC)c1NC(=O)N1Cc2[nH]nc(NC(=O)c3ccc(N4CCN(C)CC4)cc3)c2C1,14.8 µM (active)
8,CC1CCN(c2cc(N3CCN(C)CC3)ccc2NC(=O)c2cc(C#N)c[nH]2)CC1,inactive
9,O=C1NC(=O)C(c2cnc3ccccn23)=C1c1cn2c3c(cccc13)CN(C(=O)N1CCOCC1)CC2,0.469 µM (active)
10,O=C(NCCCCN1CCOCC1)c1cc2ccccc2o1,inactive
11,CC(=O)Nc1cccc(-n2c(=O)n(C3CC3)c(=O)c3c(Nc4ccc(I)cc4F)n(C)c(=O)c(C)c32)c1,inactive
12,CCCCC(F)(F)[C@@]1(O)CC[C@H]2[C@H](CC(=O)[C@@H]2CCCCCCC(=O)O)O1,inactive
13,O=C1CCCC(=O)C1C(=O)c1ccc(C(F)(F)F)cc1[N+](=O)[O-],inactive
14,CC(C)n1c(C=C[C@H](O)C[C@H](O)CC(=O)O)c(-c2ccc(F)cc2)c2ccccc21,1.48 µM (active)
15,CO[C@H]1/C=C\O[C@@]2(C)Oc3c(C)c(O)c4c(O)c(c5c(nc6cc(C)ccn65)c4c3C2=O)NC(=O)C(C)=CC=C[C@H](C)[C@H](O)[C@@H](C)[C@@H](O)[C@@H](C)[C@H](OC(C)=O)[C@H]1C,inactive
16,CCOC(=O)c1c(CSc2ccccc2)n(C)c2cc(Br)c(O)c(CN(C)C)c12,inactive
17,O=C1Nc2ccc(I)cc2C1=Cc1cc(Br)c(O)c(Br)c1,inactive
18,COc1ccc(-c2nc3ccc(C4=NNC(=O)CC4C)cc3[nH]2)cc1 (stereo not given),inactive
19,COc1cc(C=CC(=O)O)ccc1O,inactive
20,O=C(CC12CC3CC(CC(C3)C1)C2)Nc1cccc2nc(NCCNCCO)ccc12,14.8 µM (active)

row,SMILES,Potency
1,CN(C(Cc1ccc(OS(=O)(=O)c2cccc3cnccc23)cc1)C(=O)N1CCN(c2ccccc2)CC1)S(=O)(=O)c1cccc2cnccc12 (stereo not given),14.8 µM (active)
2,CN(C)c1nc(Cc2ccc(NC(=O)c3ccc(C(F)(F)F)cc3)cc2)nc(N(C)C)c1CC(=O)O,inactive
3,CNC(=O)c1ccc2c(C(=Nc3cccc(CN(C)C)c3)c3ccccc3)c(O)[nH]c2c1,inactive
4,CC(C)C[C@@H](N)[C@H](O)C(=O)N[C@H](C(=O)N[C@H](C(=O)N[C@@H](CC(=O)O)C(=O)O)C(C)C)C(C)C,inactive
5,O=C(O)Cc1cccc(OCCCN(Cc2cccc(C(F)(F)F)c2Cl)CC(c2ccccc2)c2ccccc2)c1,23.5 µM (active)
6,Oc1ccc(C=Cc2cc(O)cc(O)c2)cc1,inactive
7,OC(c1cc(C(F)(F)F)nc2c(C(F)(F)F)cccc12)C1CCCCN1 (stereo not given),inactive
8,COC(=O)N1CCN(Cc2cccc(NC(=O)Nc3ccc(C)nc3)c2F)CC1,inactive
9,O=C(O)CCC=CCC[C@@H]1[C@H](N2CCCCC2)[C@@H](O)C[C@@H]1OCc1ccc(-c2ccccc2)cc1,inactive
10,Cc1ccccc1C(C(=O)NC1CCCCC1)N(C(=O)CNc1ccc(C#N)cc1)c1cccc(F)c1 (stereo not given),inactive
11,CNC(=O)[C@H](Cc1ccccc1)NC(=O)[C@H](CC(C)C)[C@H](CSc1cccs1)C(=O)NO,inactive
12,CN(CC=CC#CC(C)(C)C)Cc1cccc2ccccc12,inactive
13,C[C@@]1(c2cc(-c3cncnc3)c(F)cc2F)CCSC(N)=N1,inactive
14,CCN1C[C@H](C)n2c(c(O)c3c(=O)n(Cc4ccc(F)c(Cl)c4)nc(C(=O)NC)c32)C1=O,inactive
15,COc1ccnc(CS(=O)c2nc3ccc(OC(F)F)cc3[nH]2)c1OC (stereo not given),inactive
16,CN1[C@H]2CC[C@H]1CC(OC(=O)c1c[nH]c3ccccc13)C2 (stereo not given in full),inactive
17,C[C@]12CCC3=C4CCC(=O)C=C4CC[C@@H]3[C@H]1CC[C@@]2(O)CC#N,inactive
18,CCN(CCO)CCCOc1ccc2c(Nc3cc(CC(=O)Nc4cccc(F)c4)[nH]n3)ncnc2c1,inactive
19,NC(N)=Nc1nc(CSCCC(N)=NS(N)(=O)=O)cs1,inactive
20,C=CC[N+]1([C@H]2C[C@H]3[C@@H]4CC[C@H]5C[C@H](O)[C@@H](N6CCOCC6)C[C@]5(C)[C@@H]4CC[C@]3(C)[C@H]2OC(C)=O)CCCC1,inactive
